Potency and outcome data for eight compounds are collected here from PubChem BioAssay (Tox21).

A short description of assay [1]: qHTS assay to identify small molecule antagonists of the sonic hedgehog signaling (Shh) pathway (AID 1259369; calls by dose curve; note: nearly all actives have a fitted effect of over 45% in size; note: potency is the fitted concentration of half-maximal effect). In short, it runs like this: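 Inhibition of Shh signalling is measured as reduced Gli1-response-element firefly luciferase output in an NIH/3T3-derived stable reporter clone stimulated with conditioned medium for 24hr.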
The target of assay [2] is Estrogen receptor beta (Homo sapiens) (UniProt Q92731). In words: qHTS assay to identify small molecule agonists of the estrogen receptor beta (ER-beta) signaling pathway (AID 1259377; active = well fitted activation curve with a large enough effect in the signal ratio in the repeat runs, not every such curve was filed as active; the % refers to the signal ratio). In short, it runs like this:
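ER-beta-UAS-bla HEK293T (GripTite) cells carrying a UAS-driven beta-lactamase reporter, in medium with 2% charcoal-stripped FBS, were exposed to compounds for 16 hr at 37C; LiveBLAzer B/G FRET substrate was then added and fluorescence read after 2 hours at room temperature.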

For assay [3] the target is unchanged. Nature of the assay: qHTS assay to identify small molecule antagonists of the estrogen receptor beta (ER-beta) signaling pathway (AID 1259378; active = well fitted inhibition curve with a large enough effect in the signal ratio in the repeat runs, not every such curve was filed as active; the % refers to the signal ratio). The gist of the method: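 ER-beta-UAS-bla HEK293T (GripTite) cells in 2% charcoal-stripped FBS medium were preincubated 6 hr at 37C, dosed with compound, then stimulated with 1 nM E2 (final) for 16 hr; beta-lactamase reporter read by B/G FRET fluorescence after 2 hr substrate loading.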

Assay [4] can be described thus: qHTS assay to identify small molecule agonists of the androgen receptor (AR) signaling pathway in the presence of an antagonist - cell viability counter screen (AID 1259379).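 Note: MDA-kb2 human breast cancer cells carrying an MMTV luciferase reporter; series mostly up to about 92 µM; nearly all actives have a fitted effect of over 25% in size.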 In short, it runs like this:
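Fluorescence from CellTiter-Fluor, added after 15 hr and read 1 hr later, gave cell viability. Cells were MDA-kb2 exposed to compounds (15 concentrations) in the presence of 3.0uM nilutamide at 37C, 0% CO2.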

A short description of assay [5]: qHTS assay to identify small molecule agonists of the estrogen receptor beta (ER-beta) signaling pathway - cell viability counter screen (AID 1259380). Note: nearly all actives have a fitted effect of over 30% in size. In short, it runs like this: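 Same-well viability counter screen. Cells: ER-beta-UAS-bla HEK293T, plated 6 hr before compound, in 2% charcoal-stripped FBS. Compound exposure 16 hr, 37C; viability by CellTiter-Glo luminescence after 30 min at room temperature.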

Assay [6] deals with Androgen receptor (Homo sapiens) (UniProt P10275). Nature of the assay: qHTS assay to identify small molecule agonists of the androgen receptor (AR) signaling pathway in the presence of an antagonist (AID 1259381; calls by dose curve; note: nearly all actives have a fitted effect of over 15% in size). The gist of the method: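 Cells are MDA-kb2 (human breast carcinoma, MMTV-luc, AR/GR responsive). Nilutamide is present at 3.0uM final throughout; compounds are added at 15 concentrations and incubated 16hr at 37C before ONE-Glo luminescence detection.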
Chain of Androgen receptor (Homo sapiens) (P10275 whole entry, looked up): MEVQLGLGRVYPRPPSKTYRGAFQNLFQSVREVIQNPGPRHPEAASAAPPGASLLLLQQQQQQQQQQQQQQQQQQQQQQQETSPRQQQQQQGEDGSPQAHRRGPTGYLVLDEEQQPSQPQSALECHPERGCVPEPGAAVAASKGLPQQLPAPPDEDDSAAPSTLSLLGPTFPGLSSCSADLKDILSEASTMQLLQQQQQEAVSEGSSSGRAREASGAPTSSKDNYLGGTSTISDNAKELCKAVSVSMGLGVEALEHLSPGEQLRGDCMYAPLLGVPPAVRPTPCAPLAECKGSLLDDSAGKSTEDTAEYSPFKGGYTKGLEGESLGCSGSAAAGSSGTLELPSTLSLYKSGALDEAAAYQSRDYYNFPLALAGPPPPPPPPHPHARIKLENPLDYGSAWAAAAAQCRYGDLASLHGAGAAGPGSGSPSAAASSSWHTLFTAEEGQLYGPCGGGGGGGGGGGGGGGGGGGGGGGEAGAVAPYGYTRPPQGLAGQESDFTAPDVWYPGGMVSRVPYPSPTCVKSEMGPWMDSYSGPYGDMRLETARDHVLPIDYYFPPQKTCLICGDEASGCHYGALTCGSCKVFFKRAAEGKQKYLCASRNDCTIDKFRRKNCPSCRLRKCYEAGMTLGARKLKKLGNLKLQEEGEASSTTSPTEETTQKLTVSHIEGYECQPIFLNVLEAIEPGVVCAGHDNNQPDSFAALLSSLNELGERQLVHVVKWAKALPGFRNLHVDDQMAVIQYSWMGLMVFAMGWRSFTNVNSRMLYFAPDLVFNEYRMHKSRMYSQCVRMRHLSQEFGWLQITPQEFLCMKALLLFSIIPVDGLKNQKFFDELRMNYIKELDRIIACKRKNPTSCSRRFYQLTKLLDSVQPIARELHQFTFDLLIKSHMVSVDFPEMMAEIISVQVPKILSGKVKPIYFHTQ

The nature of assay [7]: qHTS assay to identify small molecule antagonists of the estrogen receptor beta (ER-beta) signaling pathway - cell viability counter screen (AID 1259382). Note: series mostly up to about 92 µM; nearly all actives have a fitted effect of over 55% in size. In short, it runs like this:
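Following a 6 hr plating period, HEK293T cells carrying a UAS-driven beta-lactamase reporter under ER-beta control received compounds and 1nM E2 (final). After 16 hr at 37C and 2 hr substrate loading, CellTiter-Glo luminescence indicated viability.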

Assay [8] deals with Estrogen receptor (Homo sapiens) (UniProt P03372). Nature of the assay: qHTS assay to identify small molecule agonists of the estrogen receptor alpha (ER-alpha) signaling pathway in the presence of an antagonist (AID 1259383; calls by dose curve; note: top concentration of the series differs between compounds; nearly all actives have a fitted effect of over 15% in size). The gist of the method: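 Cells are hormone-deprived for 5 days (charcoal-stripped FBS, no phenol red), plated for 24hr, spiked with 10.0nM ICI-182,780, then dosed at 15 concentrations. After 22hr at 37C, ONE-Glo luminescence reports ERE-luciferase activity.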
Chain of Estrogen receptor (Homo sapiens) (P03372 whole entry, looked up): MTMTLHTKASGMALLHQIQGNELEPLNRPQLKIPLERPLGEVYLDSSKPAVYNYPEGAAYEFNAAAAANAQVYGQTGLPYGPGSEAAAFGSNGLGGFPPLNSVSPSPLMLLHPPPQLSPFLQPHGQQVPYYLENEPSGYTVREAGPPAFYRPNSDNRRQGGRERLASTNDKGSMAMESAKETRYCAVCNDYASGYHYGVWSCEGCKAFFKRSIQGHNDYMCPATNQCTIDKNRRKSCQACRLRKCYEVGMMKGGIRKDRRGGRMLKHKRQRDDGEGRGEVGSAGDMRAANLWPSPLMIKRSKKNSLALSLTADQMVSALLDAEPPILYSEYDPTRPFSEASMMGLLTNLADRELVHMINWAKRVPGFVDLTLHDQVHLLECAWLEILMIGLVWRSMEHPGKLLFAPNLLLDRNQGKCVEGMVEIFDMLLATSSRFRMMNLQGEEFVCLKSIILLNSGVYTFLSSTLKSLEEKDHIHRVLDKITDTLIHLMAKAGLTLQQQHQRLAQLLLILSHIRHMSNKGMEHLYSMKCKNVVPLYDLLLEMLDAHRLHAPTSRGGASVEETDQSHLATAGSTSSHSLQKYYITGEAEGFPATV

A short description of assay [9]: qHTS assay to identify small molecule agonists or antagonists of the thyroid stimulating hormone receptor (TSHR) signaling pathway - wild type cell line counter screen (AID 1259384; calls by dose curve). The gist of the method:
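Wild-type HEK293 cells were plated 18 h at 37 C/5% CO2, pin-dosed with compound plus Ro20-1724 medium, held 30 min at room temperature, then given cAMP-d2 and anti-cAMP-cryptate; fluorescence was read after 1 h. Fifteen concentrations, triplicate.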

Assay [10] has as its target Thyrotropin receptor (Homo sapiens) (UniProt P16473). Nature of the assay: qHTS assay to identify small molecule antagonists of the thyroid stimulating hormone receptor (TSHR) signaling pathway (AID 1259385; calls by dose curve; note: nearly all actives have a fitted effect of over 20% in size). In short, it runs like this:
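TSHR-HEK293 cells were plated and held 18 h at 37C/5% CO2, then given compound plus Ro20-1724 and stimulated with TSH at 1.5 ng/mL final. After 30 min at room temperature, cAMP was detected with cAMP-d2/anti-cAMP-cryptate (1 h) by fluorescence.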

Assay [11] can be described thus: qHTS assay to identify small molecule agonists of the estrogen receptor alpha (ER-alpha) signaling pathway in the presence of an antagonist - cell viability counter screen (AID 1259386).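 Note: series mostly up to about 92 µM; cells exposed to compounds for 22 h at 37 °C before the viability read; nearly all actives have a fitted effect of over 30% in size.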 The gist of the method: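 Cells are starved of estrogens for 5 days in charcoal-stripped serum, seeded for 24hr and co-treated with ICI-182,780 (10.0nM final) and test compounds. After 22hr at 37C, viability is read as CellTiter-Fluor fluorescence.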

Assay [12] concerns the target Progesterone receptor (Homo sapiens) (UniProt P06401). Nature of the assay: qHTS assay to identify small molecule antagonists of the progesterone receptor (PR) signaling pathway (AID 1346795; active = well fitted inhibition curve with a large enough effect in the signal ratio in the repeat runs, not every such curve was filed as active; the % refers to the signal ratio). The gist of the method: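 PR-UAS-bla HEK293T cells carrying a UAS-driven beta-lactamase reporter were plated in medium with 2% charcoal-stripped FBS and rested 6 hr at 37C. Compounds were added with 1 nM R5020 (final) for 16 hr, then FRET substrate loaded 2 hr at room temperature.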

Assay [13] in a line: qHTS assay to identify small molecule antagonists of the progesterone receptor (PR) signaling pathway - cell viability counter screen (AID 1346798). Note: series mostly up to about 92 µM; nearly all actives have a fitted effect of over 50% in size. The gist of the method: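 PR-UAS-bla HEK293T cells in medium with 2% charcoal-stripped FBS were treated with compounds plus R5020 for 16 hr at 37C. Cell viability was then read by CellTiter-Glo luminescence after 30 min at room temperature in the same wells.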

Assay [14] in a line: qHTS assay to identify small molecule agonists of the progesterone receptor (PR) signaling pathway - cell viability counter screen (AID 1346799; calls by dose curve; note: nearly all actives have a fitted effect of over 45% in size). In short, it runs like this:
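PR-UAS-bla HEK293T cells, 3,000 per well in medium with 2% charcoal-stripped FBS, were preincubated 6 hr at 37C, then exposed to compounds for 16 hr; viability was read as CellTiter-Glo luminescence after 30 min at room temperature.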

Assay [15] can be described thus: qHTS assay to identify small molecule agonists of the TGF-beta/Smad signaling pathway - cell viability counter screen (AID 1346829). Note: top concentration of the series differs between compounds; nearly all actives have a fitted effect of over 45% in size. In short, it runs like this:
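After overnight seating at 37 C and 5% CO2, reporter cells got compounds for 5 hr and FRET substrate for 2 hr; cell viability then came from CellTiter-Glo luminescence.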

Assay [16] concerns the target Thyrotropin-releasing hormone receptor (Homo sapiens) (UniProt P34981). Nature of the assay: qHTS assay to identify small molecule antagonists of the thyrotropin-releasing hormone receptor (TRHR) signaling pathway (AID 1346877; active = well fitted inhibition curve with a large enough effect in the repeat runs, not every such curve was filed as active; note: series mostly up to about 51 µM). In short, it runs like this: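 Cells (TRHR-HEK293) are plated and kept 18 h at 37 °C/5% CO2. A calcium-sensitive dye is added for 2 h, compound follows for 5 min at room temperature, and TRH is then given at 1 nM final.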

For assay [17] the target is unchanged. Nature of the assay: qHTS assay to identify small molecule agonists of the thyrotropin-releasing hormone receptor (TRHR) signaling pathway (AID 1346891; calls by dose curve; note: series mostly up to about 58 µM). In short, it runs like this:
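TRHR-expressing HEK293 cells were plated 18 h at 37 °C/5% CO2, loaded with calcium dye 2 h at 37 °C, then given compound in DMSO; fluorescence was read kinetically for 3 min at 1 s intervals.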

In assay [18] the target is Progesterone receptor (Homo sapiens) (UniProt P06401). Nature of the assay: qHTS assay to identify small molecule agonists of the progesterone receptor (PR) signaling pathway (AID 1346784; calls by dose curve; note: nearly all actives have a fitted effect of over 30% in size). In short, it runs like this:
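PR-UAS-bla HEK 293T cells carrying a UAS-driven beta-lactamase reporter were seeded in medium with 2% charcoal-stripped FBS, preincubated 6 hr at 37C, then exposed to compounds in DMSO for 16 hr; agonism was read by LiveBLAzer B/G FRET fluorescence.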

Assay [19] in a line: qHTS assay to identify small molecule antagonists of the TGF-beta/Smad signaling pathway - cell viability counter screen (AID 1346824). Note: nearly all actives have a fitted effect of over 50% in size. The gist of the method: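 SBE-bla HEK 293T cells were plated overnight at 37 C, then given compounds in DMSO plus TGF-beta1 (added as 0.25 ng/mL solution) for 5 hr. After the bla read, CellTiter-Glo was added to the same wells and luminescence read after 30 min at room temperature.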

The nature of assay [20]: qHTS assay to identify small molecule agonists of the TGF-beta/Smad signaling pathway (AID 1346859; active = well fitted activation curve with a large enough effect in the signal ratio in the repeat runs, not every such curve was filed as active; the % refers to the signal ratio; note: series mostly up to about 77 µM). In short, it runs like this:
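HEK 293T cells stably carrying a beta-lactamase reporter driven by the Smad binding element were seeded overnight, exposed to DMSO-dissolved compounds for 5 hr at 37 C, 5% CO2, then loaded with FRET substrate for 2 hr at room temperature.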

Molecules are shown by their SMILES. “And” between values parts separate entries of the source, which are not always exact repeats. Equal values may be shown once. Records with an inconclusive call do not appear. Some structures have more than one record in an assay (separate samples or runs), and their calls can disagree. The source made the active and inactive calls. Unless noted, calls come from the whole dose curve; as a rule, active = well fitted curve in the direction sought with a large enough effect in the repeat runs; inconclusive = weak or mixed curves; inactive = no such curve, though single readings can be large; an effect the other way counts as inactive or inconclusive.

Chain of Thyrotropin-releasing hormone receptor (Homo sapiens) (P34981 whole entry, looked up): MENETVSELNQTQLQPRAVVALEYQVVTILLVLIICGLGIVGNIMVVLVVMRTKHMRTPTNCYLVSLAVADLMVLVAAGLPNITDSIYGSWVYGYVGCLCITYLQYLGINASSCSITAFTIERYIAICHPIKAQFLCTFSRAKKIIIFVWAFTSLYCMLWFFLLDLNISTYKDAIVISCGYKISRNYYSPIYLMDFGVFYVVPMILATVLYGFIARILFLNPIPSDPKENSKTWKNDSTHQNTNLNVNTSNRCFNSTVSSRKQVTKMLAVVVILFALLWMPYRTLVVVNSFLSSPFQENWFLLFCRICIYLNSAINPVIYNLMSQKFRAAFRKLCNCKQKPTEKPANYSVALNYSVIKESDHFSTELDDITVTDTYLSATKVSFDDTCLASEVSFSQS
Chain of Thyrotropin receptor (Homo sapiens) (P16473 whole entry, looked up): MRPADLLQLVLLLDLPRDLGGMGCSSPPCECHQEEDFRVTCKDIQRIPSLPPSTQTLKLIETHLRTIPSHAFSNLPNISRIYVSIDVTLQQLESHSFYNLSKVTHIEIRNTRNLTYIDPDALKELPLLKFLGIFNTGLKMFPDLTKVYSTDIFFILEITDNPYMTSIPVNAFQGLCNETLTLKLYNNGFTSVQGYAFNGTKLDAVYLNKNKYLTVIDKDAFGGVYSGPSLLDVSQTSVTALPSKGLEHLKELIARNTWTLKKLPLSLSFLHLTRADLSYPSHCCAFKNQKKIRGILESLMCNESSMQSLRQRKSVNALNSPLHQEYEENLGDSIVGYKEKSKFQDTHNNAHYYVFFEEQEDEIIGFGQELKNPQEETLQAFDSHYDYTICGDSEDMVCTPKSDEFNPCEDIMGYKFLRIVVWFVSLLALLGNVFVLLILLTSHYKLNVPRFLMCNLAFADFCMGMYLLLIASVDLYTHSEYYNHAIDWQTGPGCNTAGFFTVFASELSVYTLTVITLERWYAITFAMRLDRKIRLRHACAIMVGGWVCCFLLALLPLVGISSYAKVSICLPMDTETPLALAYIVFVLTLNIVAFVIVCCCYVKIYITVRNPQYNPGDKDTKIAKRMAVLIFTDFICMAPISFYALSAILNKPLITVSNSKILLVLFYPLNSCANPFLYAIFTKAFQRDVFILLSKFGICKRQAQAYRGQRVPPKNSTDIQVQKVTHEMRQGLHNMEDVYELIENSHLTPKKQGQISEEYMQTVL
Chain of Estrogen receptor beta (Homo sapiens) (Q92731 whole entry, looked up): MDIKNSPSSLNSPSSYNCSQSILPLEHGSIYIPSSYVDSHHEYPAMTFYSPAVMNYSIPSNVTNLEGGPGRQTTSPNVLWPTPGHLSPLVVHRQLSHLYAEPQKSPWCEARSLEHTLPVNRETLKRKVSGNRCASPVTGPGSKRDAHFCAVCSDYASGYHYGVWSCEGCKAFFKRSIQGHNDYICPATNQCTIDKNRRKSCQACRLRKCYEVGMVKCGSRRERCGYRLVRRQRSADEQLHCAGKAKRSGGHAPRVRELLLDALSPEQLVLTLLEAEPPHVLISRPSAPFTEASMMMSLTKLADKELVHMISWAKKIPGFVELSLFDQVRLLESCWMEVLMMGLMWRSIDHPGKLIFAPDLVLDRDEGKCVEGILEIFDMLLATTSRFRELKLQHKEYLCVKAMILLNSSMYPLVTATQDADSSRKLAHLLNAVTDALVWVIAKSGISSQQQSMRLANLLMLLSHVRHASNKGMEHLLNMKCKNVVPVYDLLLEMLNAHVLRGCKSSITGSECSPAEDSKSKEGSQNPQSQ
Chain of Progesterone receptor (Homo sapiens) (P06401 whole entry, looked up): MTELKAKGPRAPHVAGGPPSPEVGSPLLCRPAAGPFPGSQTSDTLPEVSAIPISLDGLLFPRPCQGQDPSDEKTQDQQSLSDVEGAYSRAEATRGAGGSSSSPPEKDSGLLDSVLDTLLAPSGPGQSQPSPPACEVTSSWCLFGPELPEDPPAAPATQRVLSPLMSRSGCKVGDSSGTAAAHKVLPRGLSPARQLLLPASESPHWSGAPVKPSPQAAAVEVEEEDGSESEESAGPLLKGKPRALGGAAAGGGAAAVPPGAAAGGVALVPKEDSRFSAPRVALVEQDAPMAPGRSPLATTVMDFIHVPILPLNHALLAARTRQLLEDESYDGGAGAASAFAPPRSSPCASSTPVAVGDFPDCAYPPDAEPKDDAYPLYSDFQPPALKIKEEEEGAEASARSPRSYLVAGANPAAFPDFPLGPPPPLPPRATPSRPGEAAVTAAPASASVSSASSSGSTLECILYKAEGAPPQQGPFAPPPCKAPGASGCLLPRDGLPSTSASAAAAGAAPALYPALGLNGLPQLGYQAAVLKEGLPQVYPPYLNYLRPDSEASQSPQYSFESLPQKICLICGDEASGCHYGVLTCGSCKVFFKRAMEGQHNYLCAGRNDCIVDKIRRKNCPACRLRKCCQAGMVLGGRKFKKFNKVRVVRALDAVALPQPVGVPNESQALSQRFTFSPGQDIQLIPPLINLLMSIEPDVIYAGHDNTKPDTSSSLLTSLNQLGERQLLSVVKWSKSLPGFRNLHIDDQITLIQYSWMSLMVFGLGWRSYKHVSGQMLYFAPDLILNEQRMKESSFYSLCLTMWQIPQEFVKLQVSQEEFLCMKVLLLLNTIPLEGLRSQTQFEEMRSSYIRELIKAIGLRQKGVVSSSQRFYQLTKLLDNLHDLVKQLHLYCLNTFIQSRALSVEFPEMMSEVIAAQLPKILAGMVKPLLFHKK

With `O=[N+]([O-])/N=C1\NCCN1Cc1ccc(Cl)nc1`, the Potency entry in assay [1], in assay [2], in [3], in assay [4], in assay [5] and in assay [7] was “inactive” throughout. The Potency result in [8], in assay [9], in assay [10], in assay [11], in assay [12] and in assay [13] was “inactive” each time. Also, the Potency entry in assay [14], in [15] and in [16] was “inactive” each time. Besides, the outcome in assay [6] and in assay [17] was inactive.

On to `CCNc1nc(Cl)nc(NC(C)(C)C#N)n1`, for which the Potency in assay [1] is 685 nM (active). For the same compound, the Potency result in assay [2], in assay [3], in assay [4], in assay [5], in [7] and in assay [9] was “inactive” throughout. Also, the Potency result in [10], in [11], in assay [18], in [12], in assay [13] and in [14] was “inactive” each time. In addition, the Potency result in [19] and in assay [15] was “inactive” throughout.

On to `CCOC(=O)c1ccccc1N`, for which the Potency entry in assay [1], in assay [2], in assay [3], in [4], in assay [5] and in assay [7] was “inactive” each time. The Potency entry in assay [8], in assay [9], in [10], in assay [11], in [12] and in [13] was “inactive” throughout. The Potency entry in assay [14], in [19], in [15], in assay [20] and in [16] was “inactive” each time. Moreover, the compound was called inactive in assay [17].

Take `ClC(Cl)(Cl)c1ccccc1`: the Potency result in assay [1], in [2], in assay [3], in [4], in assay [5] and in [7] was “inactive” each time. Besides, the Potency result in [8], in assay [9], in assay [10], in [11], in assay [12] and in assay [13] was “inactive” throughout. The Potency result in assay [14], in assay [19], in assay [15] and in assay [20] was “inactive” in each case.

As to `Brc1ccc(Br)cc1`, the Potency entry in assay [1] is “inactive and 54.5 µM (active)”. The Potency entry in assay [2], in assay [3], in assay [4], in assay [5], in [7] and in assay [9] was “inactive” in each case. Besides, the Potency entry in assay [10], in assay [11], in assay [18], in [12], in assay [13] and in assay [14] was “inactive” throughout. The Potency result in assay [15] and in [20] was “inactive” in each case.

In the case of `N#Cc1cccnc1`, the Potency result in [1], in assay [2], in assay [3], in assay [4], in [5] and in assay [7] was “inactive” in each case. In addition, the Potency result in [8], in [9], in assay [10], in assay [11], in assay [18] and in assay [12] was “inactive” throughout. Moreover, the Potency entry in assay [13], in [14], in assay [15], in assay [20] and in assay [16] was “inactive” in each case. The compound was called inactive in [17].

For `CCCCOC(=O)COC(=O)c1ccccc1C(=O)OCCCC`, the Potency result in assay [1], in assay [2], in assay [3], in assay [4], in assay [5] and in assay [7] was “inactive” in each case. The Potency result in [8], in assay [11], in [18], in assay [12], in [13] and in assay [14] was “inactive” each time. Further, the Potency result in assay [19] and in assay [15] was “inactive” each time.

For the compound `ClCc1ccccn1`, the Potency entry in [1], in assay [2], in assay [3], in assay [4], in assay [5] and in [7] was “inactive” each time. Moreover, the Potency entry in [8], in [9], in [10], in assay [11], in assay [12] and in [13] was “inactive” throughout. Also, the Potency result in [14], in assay [19], in assay [15], in assay [20] and in assay [16] was “inactive” in each case. The call in assay [17] was inactive.
